# Results from PubChem BioAssay.
# Where “and” joins values, the source holds several entries; their conditions need not be identical. Equal values may be shown once. For some assays here: Potency and affinity values are given separately. Some structures have more than one record in an assay (separate samples or runs), and their calls can disagree. Calls of active or inactive are those of the source. Cut-off read from the data, not from the text of the source, unless noted: active = parasite load remaining mostly below about 12% (no sharp cut-off); inactive = mostly above about 10%.
# Experiments:
# [1] = polyglutamine-triggered caspase-3 activation inhibitors, cell-based (AID 1583); settings: polyglutamine-induced caspase-3 activation, cell assay; stronger effect = higher value;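 tested at 10 µM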
# [2] = suppressors of polyQ aggregation in yeast, 75Q-TubU reporter (AID 1593); settings: Yeast 75Q polyglutamine aggregation reporter
# [3] = rescue of polyQ-huntingtin neuronal dysfunction in worms, whole organism, C. elegans mechanosensory neurons, N-terminal huntingtin (AID 1599); settings: touch response, stronger effect = higher value
# [4] = inhibitors of mitochondrial cytochrome c release, biochemical, purified mitochondria (AID 1603); settings: stronger effect = lower value;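 note: mouse liver mitochondria challenged with calcium chloride; signal normalized to the plate average as 100%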
# [5] = inhibitors of polyQ protein aggregation (AID 1604); settings: polyglutamine-induced protein aggregation inhibition assay; stronger effect = higher value; tested at 2.5 µM
# [6] = enhancers of glutamate uptake in motor neurons, MN-1 cell line (AID 1612); settings: MN-1 motor neuron cells, stronger effect = higher value;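 note: tested at 1 µM final; 0% = mean of DMSO vehicle wells on each plate; positive means more glutamate uptake than control and negative means less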
# [7] = reducers of polyQ inclusions in PC12 cells, cell-based, NGF-treated PC12, GFPQ80 (AID 1614); settings: PC12 NGF-treated GFP-polyQ80 inclusion reduction;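 note: lower means fewer inclusions and 0 means no inclusions at all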
# [8] = suppressors of polyglutamine aggregation in yeast, 75Q-TubH (AID 1616); settings: S. cerevisiae 75Q-TubH polyglutamine aggregation suppression; stronger effect = higher value
# [9] = liver-stage malaria parasite growth inhibition, primary screen, cell-based, HepG2, luciferase luminescence, HepG2 viability (AID 624349);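 note: 100% = mean of DMSO negative control wells on the same plate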; settings: P. berghei liver stage in HepG2, luciferase luminescence, concentration not given here; parasite load remaining: stronger effect = lower value; viability: measured here: HepG2 viability without parasites
# [10] = molecular target: 6-phosphogluconate dehydrogenase, decarboxylating (Homo sapiens) (UniProt P52209); test: 6PGD enzyme inhibitors, primary screen, biochemical, human, recombinant enzyme, NADPH absorbance (AID 1159550;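 active = at least 20% inhibition of 6-phosphogluconate dehydrogenase activity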); settings: recombinant 6PGD, NADPH absorbance 341 nm; at 10 µM; stronger effect = higher value
# Chain of 6-phosphogluconate dehydrogenase, decarboxylating (Homo sapiens) (P52209 whole entry, looked up): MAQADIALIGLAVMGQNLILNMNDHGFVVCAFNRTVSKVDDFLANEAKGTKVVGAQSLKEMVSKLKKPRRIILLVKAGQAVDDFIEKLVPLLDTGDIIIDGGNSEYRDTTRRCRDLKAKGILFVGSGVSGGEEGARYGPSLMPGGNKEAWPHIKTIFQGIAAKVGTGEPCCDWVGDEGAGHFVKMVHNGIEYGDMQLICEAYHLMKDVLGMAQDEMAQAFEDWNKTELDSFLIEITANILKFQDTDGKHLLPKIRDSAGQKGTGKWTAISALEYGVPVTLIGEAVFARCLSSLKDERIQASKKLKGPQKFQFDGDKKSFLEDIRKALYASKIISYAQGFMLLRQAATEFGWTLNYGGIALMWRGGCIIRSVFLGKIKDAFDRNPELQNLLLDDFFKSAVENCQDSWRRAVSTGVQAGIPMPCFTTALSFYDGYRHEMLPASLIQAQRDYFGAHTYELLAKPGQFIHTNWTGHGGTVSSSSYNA
# [11] = differential killing of epithelial or mesenchymal cells, primary screen, imaging, PC-3E GFP, TEM4-18 mCherry, co-culture (AID 1345086;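 active = compounds killing one labelled cell type while sparing the other, by normalised counts and ratio limits, not self-fluorescent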;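 for all read-outs here: cells exposed to compound for 72 h before imaging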;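 for red/green cell ratio (normalised): normalised mesenchymal count divided by normalised epithelial count so high means epithelial killing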); settings: imaging cell counts, at 1 µM; for red/green cell ratio (normalised): actives lie on both sides, counts scaled to control wells, 1 = unselective
# [12] = sensitizers of A549 cells to miR-34 induction, primary screen, imaging, A549 dox-inducible miR-34, nuclei and caspase counts (AID 1347080;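 active = compounds whose cell count with miR-34 switched on is under 0.7 times the count with it off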); settings: A549 miR-34 inducible, Hoechst nuclei count, 48 h
# [13] = molecular target: NAD(+) hydrolase SARM1 (Homo sapiens) (UniProt Q6SZW1); test: SARM1 TIR NADase inhibitors, cell lysate, NAD-Glo luminescence (AID 1508614;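 active = compound whose remaining NAD level is above about 45 nM, limit read from the data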;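 note: higher remaining NAD means stronger inhibition of SARM1 NADase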); settings: SAM-TIR HEK293T lysate NADase, at 1 µM, stronger effect = higher value
# Chain of NAD(+) hydrolase SARM1 (Homo sapiens) (Q6SZW1 whole entry, looked up, the tested form may be a part): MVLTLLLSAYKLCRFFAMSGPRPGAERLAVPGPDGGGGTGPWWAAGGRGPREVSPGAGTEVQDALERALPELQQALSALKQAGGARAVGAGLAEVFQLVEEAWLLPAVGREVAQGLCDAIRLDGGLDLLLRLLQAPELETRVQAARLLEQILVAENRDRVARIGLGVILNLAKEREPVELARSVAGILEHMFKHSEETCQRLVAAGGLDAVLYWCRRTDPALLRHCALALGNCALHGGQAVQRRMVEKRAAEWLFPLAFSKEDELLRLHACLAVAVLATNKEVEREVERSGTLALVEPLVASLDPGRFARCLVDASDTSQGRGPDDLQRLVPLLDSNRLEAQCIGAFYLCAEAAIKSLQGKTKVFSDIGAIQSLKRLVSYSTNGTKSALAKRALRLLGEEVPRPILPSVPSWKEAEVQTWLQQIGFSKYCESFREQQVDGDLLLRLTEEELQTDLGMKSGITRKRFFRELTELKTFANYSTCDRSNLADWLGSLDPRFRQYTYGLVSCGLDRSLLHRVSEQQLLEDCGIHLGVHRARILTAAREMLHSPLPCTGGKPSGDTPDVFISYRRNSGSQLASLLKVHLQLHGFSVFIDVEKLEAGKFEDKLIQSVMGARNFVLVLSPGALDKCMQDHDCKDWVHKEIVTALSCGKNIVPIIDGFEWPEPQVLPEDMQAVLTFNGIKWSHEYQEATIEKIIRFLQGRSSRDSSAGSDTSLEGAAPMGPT
# [14] = molecular target: Mitogen-activated protein kinase 7 (Homo sapiens) (UniProt Q13164); test: ERK5 transactivation activators in reporter cells, primary screen, cell-based, HTS (AID 1508626;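 active = luciferase signal above three times the same-plate solvent-only control wells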;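 note: luciferase driven by Gal4-ERK5 fusion binding five Gal4 sites before minimal TATA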); settings: HeLa Gal4-ERK5 transactivation, 18 h, at 5 µM, stronger effect = higher value
# Chain of Mitogen-activated protein kinase 7 (Homo sapiens) (Q13164 whole entry, looked up, the tested form may be a part): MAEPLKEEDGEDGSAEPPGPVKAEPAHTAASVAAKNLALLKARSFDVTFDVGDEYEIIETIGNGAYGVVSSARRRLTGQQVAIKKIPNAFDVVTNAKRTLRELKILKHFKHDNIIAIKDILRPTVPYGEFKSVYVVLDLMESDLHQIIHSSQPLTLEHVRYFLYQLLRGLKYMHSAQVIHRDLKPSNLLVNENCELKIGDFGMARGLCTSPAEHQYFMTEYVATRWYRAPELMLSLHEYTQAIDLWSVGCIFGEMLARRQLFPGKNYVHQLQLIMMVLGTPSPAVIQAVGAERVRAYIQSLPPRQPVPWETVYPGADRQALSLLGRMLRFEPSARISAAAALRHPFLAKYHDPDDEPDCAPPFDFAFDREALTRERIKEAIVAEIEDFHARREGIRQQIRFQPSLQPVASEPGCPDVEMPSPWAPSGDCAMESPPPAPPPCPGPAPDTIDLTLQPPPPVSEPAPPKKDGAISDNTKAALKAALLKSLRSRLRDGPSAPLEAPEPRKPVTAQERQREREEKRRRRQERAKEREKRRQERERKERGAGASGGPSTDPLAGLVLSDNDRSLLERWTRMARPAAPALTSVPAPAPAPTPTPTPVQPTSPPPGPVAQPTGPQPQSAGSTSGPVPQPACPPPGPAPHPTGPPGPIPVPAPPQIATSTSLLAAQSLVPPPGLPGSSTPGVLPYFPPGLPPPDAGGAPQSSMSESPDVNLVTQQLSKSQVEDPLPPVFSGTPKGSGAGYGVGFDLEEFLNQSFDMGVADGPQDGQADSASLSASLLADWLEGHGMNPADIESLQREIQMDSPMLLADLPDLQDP
# [15] = circadian clock period modulators, cell-based, LOPAC library, luminescence reporter (AID 2774; call rule not given here;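 note: values are relative to mean of DMSO wells on each plate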); settings: circadian reporter cells, at 7 µM, actives lie on both sides
# [16] = phospholipid biosynthesis inhibitors in animal cells, primary screen, cell-based, LOPAC library, screen 4 (AID 1347384; call rule not given here); settings: phospholipid biosynthesis inhibition screen, at 10 µM
# [17] = survival rescue of mitochondrial mutant cells in low glucose, primary screen, MELAS cybrids, Rieske KO mouse fibroblasts, CellTiter-Glo (AID 1508586;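 active = mean z-score across replicates of 1.96 or higher in either the MELAS or the Rieske mutant cell line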;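 note: z relative to plate mean and SD of compound and empty wells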)
# [18] = viability rescue of complex I mutant cybrids, primary screen, cell-based, galactose medium, ATP luminescence (AID 1645843;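 active = z-score of at least 1.8 in each of two replicates, scored against plate mean and spread of sample wells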;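 note: positive z means more ATP and so rescue of galactose-driven cybrid death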); settings: complex I mutant cybrid cells, 72 h, stronger effect = higher value
# [19] = measured here: epithelial PC-3E GFP cell survival
# [20] = measured here: mesenchymal TEM4-18 mCherry cell survival
# [21] = stronger effect = lower value, cell number ratio, induced over uninduced
# [22] = measured here: relative caspase fold change +Dox/-Dox
# [23] = measured here: total cells with miR-34 induction, stronger effect = lower value
# [24] = measured here: total cells without miR-34 induction
smiles,measurement,setting,value
O=C(O)CN(CCN(CC(=O)O)CC(=O)O)CC(=O)O,inhibition,[1],13.2%
same,score,[2],1.69
same,rescue above control,[3],-6.51
same,cytochrome c release ratio,[4],0.54
same,inhibition of aggregation,[5],72.4%
same,glutamate uptake change,[6],-23.4%
same,inclusion score,[7],1.5
same,aggregation suppression score,[8],1.43
same,parasite load remaining,[9],74.6% (inactive) and 69.8% (inactive)
same,viability,[9],73.4% and 97.7%
same,inhibition,[10],8.13% (inactive)
same,red/green cell ratio (normalised),[11],1.05 (inactive) and 0.92 (inactive)
same,normalised cell number,[11]; [19],1.05 and 1.23
same,normalised cell number,[11]; [20],1.11 and 1.13
same,fold change,[12]; [21],0.899 (inactive)
same,fold change,[12]; [22],3.42
same,cell count,[12]; [23],11600
same,cell count,[12]; [24],12900
same,remaining NAD,[13],10 nM (inactive)
CC(C)c1nc(N(C)S(C)(=O)=O)nc(-c2ccc(F)cc2)c1/C=C/[C@@H](O)C[C@@H](O)CC(=O)O,parasite load remaining,[9],73.5% (inactive) and 60.1% (inactive)
same,viability,[9],86.4% and 101%
same,inhibition,[10],1.44% (inactive)
same,red/green cell ratio (normalised),[11],0.94 (inactive)
same,normalised cell number,[11]; [19],1.08
same,normalised cell number,[11]; [20],1.02
same,fold change,[12]; [21],0.858 (inactive)
same,fold change,[12]; [22],2.33
same,cell count,[12]; [23],12000
same,cell count,[12]; [24],13900
same,remaining NAD,[13],10 nM (inactive)
same,luciferase signal,[14],48 AU (inactive)
CC1(C)S[C@@H]2C(N3C(=O)[C@@H](c4ccccc4)NC3(C)C)C(=O)N2[C@H]1C(=O)O (stereo partly specified),inhibition,[1],4.02%
same,score,[2],1.26
same,rescue above control,[3],-1.6
same,cytochrome c release ratio,[4],0.9
same,inhibition of aggregation,[5],49.2%
same,glutamate uptake change,[6],4.63%
same,inclusion score,[7],2
same,aggregation suppression score,[8],1.31
same,parasite load remaining,[9],110% (inactive) and 71.1% (inactive)
same,viability,[9],76.4% and 94.5%
same,inhibition,[10],-0.481% (inactive)
same,red/green cell ratio (normalised),[11],1.14 (inactive)
same,normalised cell number,[11]; [19],0.94
same,normalised cell number,[11]; [20],1.08
same,fold change,[12]; [21],0.886 (inactive)
same,fold change,[12]; [22],0.799
same,cell count,[12]; [23],11200
same,cell count,[12]; [24],12600
CC(C)Cn1c(=O)n(C)c(=O)c2[nH]cnc21,inhibition,[1],10.7%
same,score,[2],1.18
same,rescue above control,[3],-7.15
same,cytochrome c release ratio,[4],0.66
same,inhibition of aggregation,[5],80.3%
same,glutamate uptake change,[6],11.7%
same,inclusion score,[7],2
same,aggregation suppression score,[8],1.34
same,period change,[15],0.065 h (inactive)
same,parasite load remaining,[9],31.6% (inactive)
same,viability,[9],71.5%
same,inhibition,[10],-0.657% (inactive) and 4.73% (inactive)
same,red/green cell ratio (normalised),[11],0.79 (inactive) and 0.82 (inactive)
same,normalised cell number,[11]; [19],1.26 and 1.32
same,normalised cell number,[11]; [20],1 and 1.09
same,outcome,[16],inactive
same,z-score,"[17]; MELAS cybrid survival, CellTiter-Glo 48 h, stronger effect = higher value",-0.413 (inactive) and 0.263 (inactive)
same,z-score,"[17]; Rieske KO mouse fibroblast survival, CellTiter-Glo 72 h",0.307 and 0.838
same,luciferase signal,[14],504 AU (active)
same,z-score,[18],0.71 (inactive) and -0.29 (inactive) and 0.67 (inactive)
CCN(CC)Cc1ccc(Nc2ccnc3cc(Cl)ccc23)cc1O,inhibition,[1],-50.2%
same,score,[2],1.49
same,rescue above control,[3],8.25
same,cytochrome c release ratio,[4],0.74
same,inhibition of aggregation,[5],65.5%
same,glutamate uptake change,[6],1.51%
same,aggregation suppression score,[8],1.68
same,parasite load remaining,[9],-0.345% (active) and 0.905% (inactive)
same,viability,[9],63% and 59.3%
same,inhibition,[10],4.92% (inactive)
same,red/green cell ratio (normalised),[11],0.8 (inactive)
same,normalised cell number,[11]; [19],1.14
same,normalised cell number,[11]; [20],0.91
same,fold change,[12]; [21],0.936 (inactive)
same,fold change,[12]; [22],0.896
same,cell count,[12]; [23],8520
same,cell count,[12]; [24],9100
NC[C@@H]1CC[C@@H](N)[C@@H](O[C@H]2[C@H](O)[C@@H](O[C@H]3O[C@H](CO)[C@@H](O)[C@H](N)[C@H]3O)[C@H](N)C[C@@H]2N)O1,inhibition,[10],-2.83% (inactive)
same,red/green cell ratio (normalised),[11],1.19 (inactive)
same,normalised cell number,[11]; [19],0.9
same,normalised cell number,[11]; [20],1.07
same,remaining NAD,[13],10 nM (inactive)
C=Cc1c(C)/c2[n-]/c1=C\c1[n-]c(c(CC)c1C)/C=c1\[n-]c3c(c1C)C(=O)C(C(=O)[O-])C=3c1[n-]c(c(C)c1CCC(=O)[O-])\C=2.[Cu].[Na+].[Na+] (stereo unspecified),parasite load remaining,[9],101% (inactive) and 38.1% (inactive)
same,viability,[9],71.3% and 170%
same,inhibition,[10],37.8% (active)
same,red/green cell ratio (normalised),[11],0.85 (inactive)
same,normalised cell number,[11]; [19],1.03
same,normalised cell number,[11]; [20],0.87
same,fold change,[12]; [21],0.937 (inactive)
same,fold change,[12]; [22],2.82
same,cell count,[12]; [23],11500
same,cell count,[12]; [24],12300
C1CNCCN1,inhibition,[1],15.3%
same,score,[2],1.95
same,rescue above control,[3],-1.97
same,cytochrome c release ratio,[4],1.16
same,inhibition of aggregation,[5],15.4%
same,glutamate uptake change,[6],-12.2%
same,inclusion score,[7],2
same,aggregation suppression score,[8],1.67
same,parasite load remaining,[9],96.9% (inactive) and 59.4% (inactive)
same,viability,[9],74.5% and 108%
same,inhibition,[10],7.35% (inactive)
same,red/green cell ratio (normalised),[11],1.22 (inactive)
same,normalised cell number,[11]; [19],0.8
same,normalised cell number,[11]; [20],0.98
same,fold change,[12]; [21],0.887 (inactive)
same,fold change,[12]; [22],2.06
same,cell count,[12]; [23],11000
same,cell count,[12]; [24],12400
same,remaining NAD,[13],10 nM (inactive)
same,luciferase signal,[14],560 AU (inactive)
O=c1[nH]c(=O)n(C2C[C@H](O)[C@@H](CO)O2)cc1C(F)(F)F (stereo partly specified),parasite load remaining,[9],74% (inactive) and 246% (inactive) and 30.9% (inactive)
same,viability,[9],71.7% and 82.9% and 99%
same,inhibition,[10],10.3% (inactive)
same,red/green cell ratio (normalised),[11],1.34 (inactive)
same,normalised cell number,[11]; [19],0.93
same,normalised cell number,[11]; [20],1.25
same,fold change,[12]; [21],1.06 (inactive) and 0.925 (inactive)
same,fold change,[12]; [22],0.737 and 3.77
same,cell count,[12]; [23],2260 and 12300
same,cell count,[12]; [24],2140 and 13300
